The structures appear in SMILES notation. About 83,000 compounds went through this panel and 20% of them were active in at least one assay; those are over-represented in the sample as a whole.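 Compound tested at a single concentration for 48 hours in 96-well plates; a percent growth value below 10 was scored as active.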 Values without a mark were called inactive. Calls of active or inactive are those of the source.

Test systems include NCI-H23 lung; NCI-H226 lung; NCI-H322M lung; HOP-62 NSCLC; NCI-H460 lung; NCI-H522 lung; A549/ATCC NSCLC; 786-0 renal; COLO 205 colon; DU-145 prostate; K-562 leukemia; MALME-3M melanoma; MDA-MB-231 breast; RXF 393 renal; SF-268 CNS; SF-295 CNS; SF-539 CNS; UACC-257 melanoma; M14 melanoma; HCT-15 colon.
What all share (experiment): NCI-60 one-dose screen, 48 h (100 = growth as untreated, 0 = no growth, -100 = all killed)
What all share (conditions): 10 µM unless noted

As to `CCCCc1nc(Cl)c(CO)n1Cc1ccc(-c2ccccc2-c2nn[nH]n2)cc1`, the growth is 106% in the test on NCI-H23 lung; 99.3% in the test on NCI-H226 lung; 97.1% with NCI-H322M lung; 97.7% in the test with HOP-62 NSCLC; 108% with NCI-H460 lung; 92.8% in the test on NCI-H522 lung. For the same molecule, the growth in the test with A549/ATCC NSCLC was 105%; in the test on 786-0 renal, 106%; in the test on COLO 205 colon, 96.6%; with DU-145 prostate it was 110%; with K-562 leukemia, 105%; with MALME-3M melanoma, 101%. In addition, the growth is 99.1% with MDA-MB-231 breast; 105% in the test on RXF 393 renal; 115% with SF-268 CNS; 99.9% in the test with SF-295 CNS; 100% in the test with SF-539 CNS; 104% in the test with UACC-257 melanoma. Further, the growth was 101% in the test with M14 melanoma and 106% in the test with HCT-15 colon.

For `COc1ccc2nc(-c3ccc(-n4cncc4-c4ccc(OC)c(N)c4)cc3)sc2c1`, the growth in the test on NCI-H23 lung was 108%; in the test on NCI-H226 lung, 108%; in the test with NCI-H322M lung, 95.3%; in the test with HOP-62 NSCLC it was 116%; in the test with NCI-H460 lung, 100%; in the test on NCI-H522 lung, 82%. Moreover, the growth in the test on A549/ATCC NSCLC is 93.5%; in the test on 786-0 renal, 111%; in the test on COLO 205 colon, 105%; in the test with DU-145 prostate, 119%; in the test with K-562 leukemia, 90.6%; in the test on MALME-3M melanoma, 131%. For the same molecule, the growth was 104% with MDA-MB-231 breast; 113% in the test with RXF 393 renal; 109% in the test on SF-268 CNS; 99.8% in the test on SF-295 CNS; 105% in the test with SF-539 CNS; 109% in the test on UACC-257 melanoma. In addition, the growth in the test with M14 melanoma was 110%; in the test with HCT-15 colon it was 97.4%.

With `Fc1ccc(-c2nc(Nc3ccc(-c4nc5ccccc5[nH]4)cc3)nc(N3CCOCC3)n2)cc1`, the growth was -83.4% (active) with NCI-H23 lung; -64.5% (active) with NCI-H226 lung; -92.8% (active) in the test with NCI-H322M lung; -73.9% (active) with HOP-62 NSCLC; -80.3% (active) with NCI-H460 lung; -73.9% (active) in the test with NCI-H522 lung. Further, the growth is -75.2% (active) with A549/ATCC NSCLC; -94.5% (active) in the test on 786-0 renal; -68.4% (active) with COLO 205 colon; -94% (active) with DU-145 prostate; -100% (active) with K-562 leukemia; -73.4% (active) with MALME-3M melanoma. The growth is -76.7% (active) with MDA-MB-231 breast; -91.1% (active) in the test on RXF 393 renal; -82.7% (active) in the test with SF-268 CNS; -94.4% (active) in the test on SF-295 CNS; -92.7% (active) in the test with SF-539 CNS; -82.6% (active) in the test on M14 melanoma. In the test with HCT-15 colon, the growth was -92.6% (active).

For the molecule `COc1ccc2c(c1)C(=O)c1c-2c(OCCN(C)C)nc2cc(OC)ccc12`, the growth is -57.2% (active) in the test on NCI-H23 lung; -25.7% (active) with NCI-H226 lung; 19.7% with NCI-H322M lung; 14.9% in the test on HOP-62 NSCLC; -70.7% (active) in the test with NCI-H460 lung; -22.1% (active) with NCI-H522 lung. The growth with A549/ATCC NSCLC was -43.6% (active); with 786-0 renal, 36.1%; in the test on COLO 205 colon it was 2.84% (active); with DU-145 prostate, 29%; with K-562 leukemia, -47.7% (active); in the test on MALME-3M melanoma, -39.9% (active). In addition, the growth in the test on MDA-MB-231 breast was 1.22% (active); in the test with RXF 393 renal, -8.64% (active); in the test on SF-268 CNS it was 35.7%; in the test with SF-295 CNS, 31.8%; in the test on SF-539 CNS, 15%; in the test with UACC-257 melanoma, 20.5%. Further, the growth was 11.6% in the test on M14 melanoma and -63.4% (active) with HCT-15 colon.

Turning to `CC[C@H](C)C(=O)O[C@H]1C[C@@H](C)C=C2C=C[C@H](C)[C@H](CC[C@@H]3C[C@@H](O)CC(=O)O3)[C@H]21`, the growth is 67.8% in the test with NCI-H23 lung; 95.5% with NCI-H226 lung; 54.2% with NCI-H322M lung; 104% in the test on HOP-62 NSCLC; 102% in the test with NCI-H460 lung; 27.3% in the test with NCI-H522 lung. Further, the growth is 102% in the test on A549/ATCC NSCLC; 90.5% with 786-0 renal; 99.7% in the test on COLO 205 colon; 106% with DU-145 prostate; 104% in the test with K-562 leukemia; 89.7% in the test with MALME-3M melanoma. In addition, the growth in the test on MDA-MB-231 breast is -35.3% (active); in the test with RXF 393 renal, 97.7%; with SF-268 CNS, 42.7%; in the test on SF-295 CNS, 28.8%; with SF-539 CNS, 95.9%; in the test with UACC-257 melanoma it was 83.5%. Also, the growth is 59.2% in the test with M14 melanoma and 55.1% with HCT-15 colon.

As for `CCN1CCN(c2cc(-c3cn[nH]c3-c3cc(C)cc(OC)c3)nc(-c3cccnc3)n2)CC1`, the growth in the test with NCI-H23 lung was 93.9%; with NCI-H226 lung, 99.7%; with NCI-H322M lung it was 67.5%; in the test with HOP-62 NSCLC it was 101%; in the test with NCI-H460 lung it was 88.9%; in the test on NCI-H522 lung, 75.6%. Besides, the growth with A549/ATCC NSCLC is 82.3%; in the test with 786-0 renal, 58.1%; in the test on COLO 205 colon, 51.3%; in the test on DU-145 prostate, 75%; with K-562 leukemia, 21.9%; in the test on MALME-3M melanoma, 91.9%. Further, the growth is 58.6% in the test on MDA-MB-231 breast; 61.2% in the test with RXF 393 renal; 87.3% in the test with SF-268 CNS; 99.9% with SF-295 CNS; 83% with SF-539 CNS; 84.8% in the test with UACC-257 melanoma. The growth with M14 melanoma is 83.1%; with HCT-15 colon, 19.2%.

With `Cc1ccc(C(C)C)cc1NC(=O)Nc1ccc([N+](=O)[O-])cc1`, the growth was -32.8% (active) with NCI-H23 lung; 27.3% with NCI-H226 lung; 43.2% in the test on NCI-H322M lung; -0.0828% (active) in the test with HOP-62 NSCLC; -1.38% (active) in the test with NCI-H460 lung; -19.8% (active) in the test on NCI-H522 lung. Moreover, the growth with A549/ATCC NSCLC was 9.96% (active); with 786-0 renal, 8.79% (active); in the test with COLO 205 colon, -35.4% (active); with DU-145 prostate, 12.2%; in the test on K-562 leukemia, 18.2%; in the test with MALME-3M melanoma, 6.64% (active). The growth was 35.6% in the test with MDA-MB-231 breast; 90.8% with RXF 393 renal; 29.9% in the test with SF-268 CNS; 4.2% (active) in the test on SF-295 CNS; 29% in the test on SF-539 CNS; -5.55% (active) in the test with UACC-257 melanoma. For the same molecule, the growth with M14 melanoma was 22.3%; in the test on HCT-15 colon, 10.7%.

The values are drawn from PubChem BioAssay (NCI).
